# Sampled rows, rich in hits. Any-hit rate of the full collection: about 2.3%.
# Tau fluor cs = counter-screen for tau fibril formation inhibitors. Potency, µM (doses to about 57.7 µM), for the others: at the highest dose activity change, negative = decrease. AID 1463. hit rate 0.93% among 280,000. tau K18 P301L Alexa594 fluorescence, heparin fibrillization; further: potency means the concentration at half of the fitted maximal effect; nearly all actives have a fitted effect of over 55% in size
#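 Human tau K18 P301L (15 uM unlabeled, 0.24 uM Alexa 594-labeled) in 100 mM sodium acetate pH 7 with 20 uM heparin, 6 hr at 37 C. ThT 30 uM added, 1 hr ambient; Alexa 594 FP and total fluorescence read at 555/632 nm.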
# USP1-UAF1 inh = blocks the human USP1/UAF1 deubiquitinase complex. O94782. recombinant USP1/UAF1, Ub-Rhodamine cleavage fluorescence. Potency, µM (top dose mostly 57.1 µM), for inactives: top-dose activity change, negative = inhibition, actives largely listed as inhibitors. hit rate 0.23% among 390,000. AID 743255; further: potency means the concentration at half of the fitted maximal effect; nearly all actives have a fitted effect of over 60% in size
#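 Step one: compound is pinned into 1nM USP1/UAF1 in HEPES pH 7.8 buffer with TCEP. Step two: 15 min room-temperature incubation. Step three: Ub-Rho (150nM final) starts cleavage, tracked by fluorescence over six one-minute reads.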
# FBPA coupling cs = counter-screen for Giardia aldolase inhibitors: coupling enzyme system. coupling enzyme system counterscreen, AmpLite Red fluorescence. activity change, negative = inhibition, % at 58.2 µM, hits read low. hit rate 0.67% among 290,000. AID 2472; in the data active means activity change below about -30%
#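 Final compound at 57.5 uM, incubated 10 min at RT with coupling enzyme reagent (glyceraldehyde-3-phosphate), then 20 min with substrate and AmpLite Red detection. Fluorescence read at 525/598 nm; tests interference with the coupling assay, not aldolase inhibition.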
# Tau fibril ThT = tau fibrillization inhibition (ThT binding); recombinant tau K18 P301L (four-repeat tau fragment), heparin-induced fibrillization, ThT fluorescence; P10636; Potency, µM (titrated, usually from 57.4 µM), without a hit: top-dose activity, negative = inhibition, usual class: inhibitors; hit rate 2.1% among 270,000; further: potency means the concentration at half of the fitted maximal effect; nearly all actives have a fitted effect of over 55% in size
# Target sequence (P10636 561-689 P618L limits assumed): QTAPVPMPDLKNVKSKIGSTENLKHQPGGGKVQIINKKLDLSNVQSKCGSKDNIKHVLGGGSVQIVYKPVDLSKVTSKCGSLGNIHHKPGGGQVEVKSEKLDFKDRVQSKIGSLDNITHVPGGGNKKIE
#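 Recombinant human tau K18 fragment […] carrying P301L, 15 uM unlabeled plus 0.24 uM Alexa 594-labeled, was fibrillized with 20 uM heparin in 100 mM sodium acetate pH 7 for 6 hr at 37 C; 30 uM ThT fluorescence read after 1 hr.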
# Tau fibril FP = blocks human tau fibril formation measured by polarization. K18 P301L tau heparin fibrillization, Alexa594 FP, 6 h. Potency, µM (titrated, usually from 57.7 µM), without a hit: at the top dose activity, negative = inhibition, hits mostly inhibitors. hit rate 0.39% among 280,000; further: potency means the concentration at half of the fitted maximal effect; nearly all actives have a fitted effect of over 55% in size
#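 FP of Alexa 594-tau after heparin (20 uM) induction. Substrate: human K18 P301L, 15 uM unlabeled, 0.24 uM labeled. Buffer 100 mM sodium acetate pH 7. 6 hr, 37 C.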
# Active calls of the source: *; i = inactive; ? = inconclusive; . = no result shown; [ ] = dose if it differs, or a comment. Unless noted, the call rests on the fitted dose curve; in most records, active means well fitted curve in the direction sought with a large enough effect; inconclusive means small, poorly fitted or top-dose-only effect, or another doubt; inactive means no such curve, though single readings can be large; an effect the other way counts as inactive or inconclusive. On the % scale 0 is the no-effect control and ±100 the full control effect.
SMILES,Tau fluor cs,USP1-UAF1 inh,FBPA coupling cs,Tau fibril ThT,Tau fibril FP
C=CCn1c(O)c(C2=c3ccccc3=NC2=O)sc1=Nc1ccc(O)cc1,12.6µM*[quencher],-21.7%,2.1,12.6µM*,?
CCCC(=O)N1c2ccccc2-c2nnc(SC)nc2OC1c1sccc1C (configuration not stated),-10.1%,-16.7%,.,-17.2%,0.4%
O=c1cc(N2CCOCC2)oc2c1ccc1ccccc12,.,.,2.7,.,.
CCN(CC)c1cc2c(cc1F)c(=O)c(S(=O)(=O)c1cccc(C)c1)cn2C,11.3%,-2.1%,.,14.3%,1.8%
COC(=O)CCC(=O)Nc1ccc(N=Nc2ccccc2)cc1,?,0.9%,0.8,11.2µM*,-10.8%
COc1ccccc1NC(=O)CSC(N)=O,-20.2%,-12.9%,1.9,31.6µM*,?
COc1ccc(-c2cc3nc(C)c(CCC(=O)Nc4ccc(F)cc4F)c(C)n3n2)c(OC)c1,-14.6%,?,.,-4.3%,4.0%
CCn1nc([N+](=O)[O-])c(C(C#N)c2nc3ccccc3n2C)c(Cl)c1=O (configuration not stated),?,-19.4%,-2.3,11.2µM*,-1.0%
Cc1cccc(N2C(=O)/C(=C/c3cccnc3)SC2=S)c1,-6.1%,-21.3%,3.3,?,7.7%
CC1CN(C(=O)Nc2ccc(C(=O)NCCc3ccc(Cl)cc3)cc2)c2ccccc2S1 (configuration not stated),-7.3%,3.0%,.,-0.6%,-8.6%
CCOC(=O)CN1C(=O)S/C(=C/c2ccc3c(c2)n(C)c(=O)n3C)C1=O,-10.2%,-4.2%,-1.0,-18.6%,-6.8%
COC(=O)Cc1ccc(NC(=S)NCCSc2ccc(Cl)cc2)cc1,7.94µM*[quencher],-17.2%,-0.6,-14.0%,?
O=C(NCc1cccs1)c1cccc(Nc2nc3ccc(Br)cc3[nH]2)c1,7.94µM*[quencher],?,1.5,?,?
COc1ccccc1CNS(=O)(=O)c1c(C)nc2sc(C)cn2c1=O,-14.1%,-10.5%,.,-5.9%,-5.8%
COc1ccc(-c2cc3nc(C)c(CCC(=O)NCc4ccccc4Cl)c(C)n3n2)c(OC)c1,-23.4%,-25.4%,.,-4.5%,?
Cc1c(C(=O)NCc2ccccc2)sc2nc3n(c(=O)c12)CCC3,?,-6.1%,.,-14.4%,6.5%
CCOC(=O)c1sc(NC(=O)Nc2ccc(Cl)cc2)cc1C,3.16µM*[quencher],-11.8%,-0.8,-15.1%,?
COc1ccc(OC)c(CCNC(=O)CS(=O)(=O)Cc2nc(-c3cccc(Cl)c3)oc2C)c1,-25.3%,-7.3%,.,?,5.5%
COc1ccc(Nc2nc(Nc3ccc(OC)cc3OC)nc(N3CCN(C)CC3)n2)c(OC)c1,10µM*[quencher],-17.8%,1.1,?,?
Cc1ccc(NC(=O)c2sc3nc(-c4ccncc4)ccc3c2N)cc1,-19.7%,i,.,?,-17.9%
COc1ccccc1N1CCN(C(=O)CCC(=O)O)CC1,3.0%,-12.3%,-4.3,1.3%,8.6%
O=C(O)COc1ccccc1C(Nc1ccccn1)c1cc(Cl)c2cccnc2c1O (configuration not stated),-21.0%,-17.8%,-23.5,12.6µM*,?
COc1ccc(OCCn2nnc3sc4c(c3c2=O)CCCC4)cc1,-26.0%,1.9%,.,?,-1.0%
CCN(CC)c1ccc(/C=C(\C#N)C(N)=S)cc1,?,-24.0%,1.6,4.47µM*,-1.7%
CCOc1cc(C(c2c(C)[nH][nH]c2=O)c2c(C)[nH][nH]c2=O)ccc1OCc1ccc([N+](=O)[O-])cc1,?,-23.9%,-14.3,11.2µM*,-5.3%
NS(=O)(=O)c1ccc(N=Nc2c(-c3ccccc3)[nH]n(-c3nc(-c4ccccc4)cs3)c2=O)cc1,8.91µM*[quencher],-1.6%,0.5,1.78µM*,?
COc1ccc(/C=C2\N=C(SC)SC2=O)cc1OC,-12.0%,-12.7%,3.3,?,0.1%
O=C1CCCC(=O)C1CS(=O)(=O)c1ccccc1,-29.5%,-13.5%,-3.5,17.8µM*,28.2µM*
